# MK inhibit: S. pneumoniae MK inhibitors, primary screen, biochemical, PK/LDH-coupled NADH absorbance. purified MK, PK/LDH-coupled NADH absorbance 340 nm. mevalonate kinase [Streptococcus pneumoniae D39]. hit rate 0.48% among 65,000. inhibition, % at 10 µM;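 active means ranked among the strongest by inhibition in the single 10 µM screen, a fixed top-ranked set picked for dose follow-up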
# A340 absorber: compound light absorbance at 340 nm, profiling panel, artefact control, biochemical, MLSMR library, data from PS, PMK, MK assays; AID 708, 2007; compound absorbance at 340 nm, fold over control; 65,000 tested, under 10 active; fold change at 10 µM;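 active means at 10 µM dose, initial 340 nm absorbance at least 2 fold that of control wells; inactive means change under 2 fold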;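 further: initial absorbance extrapolated from kinetic A340 decline of NADH oxidation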
# DPM-DC inhibit: S. pneumoniae DPM-DC inhibitors, primary screen, biochemical, PK/LDH-coupled NADH fluorescence | purified DPM-DC | hit rate 0.49% among 65,000 | calls only at 10 µM | diphosphomevalonate decarboxylase (Streptococcus pneumoniae D39);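 active means the 320 compounds with the highest percent inhibition in the single-dose primary screen, excluding strongly autofluorescent ones, cut at about 32% in these data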;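 further: kinetic rate of NADH fluorescence loss reporting ADP formed by the decarboxylase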
# Spn PMK inh: S. pneumoniae PMK inhibitors, primary screen, biochemical, mevalonate pathway, pilot trial included; hit rate 0.49% among 65,000; phosphomevalonate kinase (Streptococcus pneumoniae D39); purified PMK, PK/LDH-coupled NADH absorbance 340 nm; inhibition, % at 10 µM;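 active means top-ranked compounds by inhibition in the single 10 µM screen, taking a fixed number of the strongest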;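 further: 0% = full reaction with DMSO carrier and 100% = background rate without enzyme reaction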
# NADH coupling: inhibitors of PK/LDH coupling enzymes, profiling panel, artefact control, biochemical, MLSMR library; IC50, µM (titrated, usually from 10 µM), for inactives: at the top dose inhibition; AID 774, 2007; hit rate 0.02% among 65,000; coupled PK/LDH NADH assays, four targets;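 active means single-dose screening hits from any of four coupled enzyme assays that gave an IC50 when retested across doses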;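 further: the DPM-DC format reads NADH fluorescence rather than 340 nm absorbance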
# Autofluor 339: intrinsic fluorescence of library compounds, ex339/em460 – biochemical, MLSMR library, data from DPM-DC assay, artefact control, profiling panel; compound autofluorescence, ex339/em460 nm, NADH buffer; active compounds read high; 1 = no-compound wells, NADH background; fluorescence fold increase at 10 µM; hit rate 5.5% among 65,000;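 active means at 10 µM, mean starting fluorescence two-fold or more over control wells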;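 further: signal is the first read of a kinetic run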
# * = called active by the depositor; i = inactive; x = no result shown; + = active, no number. Rows were chosen to be rich in hits. Some 6.5% of all compounds tested hit in one or more screens of this group.
SMILES,MK inhibit,A340 absorber,DPM-DC inhibit,Spn PMK inh,NADH coupling,Autofluor 339
CCc1ccc(CCC(=O)Nc2ccc(C)c(C)c2)o1,10,0.98,+,10,5%,1.1
CCCn1nc(NC(=O)c2ccncc2)c2cc3ccccc3nc21,4,1.1,i,9,4%,1.2
CCCC(=O)N(c1ccc(F)cc1)C1C=CS(=O)(=O)C1 (stereo not drawn),5,0.98,i,15,7%,1.1
CCCCCCC(=O)N1CCN(c2cc3c(cc2F)c(=O)c(C(=O)O)cn3CC)CC1,0,1,i,7,4%,1
Cc1cc(N2CCCCC2)n2ncc(-c3ccc(Cl)cc3)c2n1,16,1,x,3,10%,3.7*
COc1ccccc1-c1cc(C(F)(F)F)nc(S(=O)(=O)CCCC(=O)N2CCCCC2C)n1 (stereo not drawn),5,1,x,12,9%,3.4*
Cc1c(O)c(CN2CCCC(C)C2)cc2c3c(c(=O)oc12)CCC3 (stereo not drawn),6,1,x,3,4%,2.5*
COCCCn1c2nc3ccccc3nc2c2c(=O)n(-c3ccccc3OC)c(C)nc21,8,1,i,6,11%,1.9
Cc1cc(NS(=O)(=O)c2ccc(NC(=O)C(C)Oc3ccc4c(C)cc(=O)oc4c3)cc2)no1 (stereo not drawn),9,1.1,i,6,10%,2*
CCSC1=C(C#N)C2(CCCC2)C(C#N)=C(N)N1,8,1.1,i,11,6%,1.1
CN(CC(=O)NC1CCCc2ccccc21)S(=O)(=O)c1ccc2c(c1)c(=O)n(C)c(=O)n2C (stereo not drawn),3,1.1,i,8,4%,1.1
COC(=O)C1=C(C)NC(=O)C1(NC(=O)c1cccnc1)C(F)(F)F (stereo not drawn),5,0.98,i,13,3%,1
O=c1[nH]c(-c2ccc(Cl)cc2)nc2c1cnn2-c1ccccc1,7,1.1,i,0,7%,2.3*
O=c1[nH]c(C2CCCN(S(=O)(=O)c3ccccc3)C2)nc2c1nnn2Cc1ccccc1F (stereo not drawn),5,1,i,13,6%,1.1
c1ccc2nc3c(nc2c1)c1ccccc1n3CCN1CCOCC1,5,1.1,i,2,2%,1.2
Cc1ccc(-n2ncc3c(N4CCC5(CC4)OCCO5)ncnc32)c(C)c1,1,1,i,1,10%,0.66
COc1ccc(C(=O)N2CCN(C(=O)Cc3ccccc3)CC2)cc1OC,3,1,i,10,4%,1.1
CC(C)C1Oc2ccccc2N(CC(=O)NCCCN2C(C)CCCC2C)C1=O (stereo not drawn),47*,1.1,i,8,18%,1.2
O=c1c2[nH]c3cccc(Cl)c3c2ncn1Cc1ccncc1,12,1,i,1,4%,1.5
COC(=O)CSc1nc2cc(C)cc(C)c2cc1C#N,0,1,i,12,6%,1.1
O=C(CSc1nnc(-c2ccc(Cl)s2)o1)N1CCc2ccccc21,0,1,i,0,0%,2*
CCN(CC)C(=O)c1cc2c(=O)n3ccccc3nc2s1,2,1.1,x,0,1%,2.1*
COC(=O)CSc1nc(-c2cccs2)ccc1C#N,9,1.1,x,3,6%,2.3*
OCC1(c2cc(C(F)(F)F)n[nH]2)CCCCC1,4,1,i,0,2%,1.1
O=C(O)COc1ccc2c(c1)CCCC2,0,1.1,i,0,2%,1.1
CN(C)C=Nc1ncc2c3ccccc3n(CCN(C)C)c2c1C#N,10,1.2,i,16,16%,2.3*
Cn1nnnc1SCC(=O)NCCCc1ccccc1,3,0.99,i,14,6%,1.1
COC(=O)c1cc(Cl)c(NS(=O)(=O)c2ccccc2)cc1OC,0,1,+,11,15%,1.9
c1ccc(-c2noc(-c3cccc4ccccc34)n2)nc1,8,1,x,6,7%,3.3*
